Measured values from PubChem BioAssay (NCI).
Compounds without any hit were thinned out: in the full panel of roughly 79,000, 15% have a hit. Values without a mark were called inactive. The source made the active and inactive calls. Rule as the data show it: active = growth inhibition above about 70%; inactive = the rest.

Assay: NCI Yeast Anticancer Drug Screen. Data for the mec2-1 strain (AID 157)
Details: S. cerevisiae mec2-1 strain, active compounds read high
Method: Growth inhibition of yeast strains with defined genetic alterations is measured as a screen for potential anti-cancer activity. Selected strains with alterations in DNA damage repair or cell cycle control were exposed to compounds and growth inhibition was measured relative to vehicle treated controls. The strain used in this assay is mec2-1

[1] = at 5.0 µM (retest, dose inferred, filed as 0.5)
[2] = at 50.0 µM (retest, dose inferred, filed as 5.0)

Structure (SMILES) | growth inhibition (at 1.2 µM) [%] | growth inhibition (at 3.7 µM) [%] | growth inhibition [1] [%] | growth inhibition (at 11.0 µM) [%] | growth inhibition (at 33.0 µM) | growth inhibition [2] | growth inhibition (at 50.0 µM) | growth inhibition (at 100.0 µM)
CCSc1c2ccccc2c(-c2nc(F)nc(F)n2)n1CCc1ccccc1 | -14 | -17 | -43 | -4 | 78% (active) | 0% | 80.7% (active) | 98% (active)
OC1C#CCSCC#C/C=C\1 (stereo not given) | 1 | 18 | 62 | 14 | 54% | 100% (active) | 78.4% (active) | 97% (active)
CC1C=CN(N(C)C)C2=C1C(=O)c1cnccc1C2=O (stereo not given) | -36 | -23 | 30 | 49 | 86% (active) | 95% (active) | 92.2% (active) | 96% (active)
c1ccc(N/N=C2\CC(c3ccccc3)Oc3ccccc32)cc1 (stereo not given) | 1 | 4 | -2 | 9 | 14% | 23% | 31.4% | 13%
Cc1c(N=Nc2ccc(Cl)cc2)c(C)n(C2OC(CO)C(O)C(O)C2O)c(=S)c1C#N (stereo not given) | 2 | 3 | -5 | 6 | 21% | 40% | 60.2% | 28%
